From PubChem BioAssay AID1578 (Sanford-Burnham Center for Chemical Genomics, 2009)
In all, about 290,000 compounds went through this assay and about 3,000 (1%) were called active. Shown is part of a subset that was picked to be rich in actives. Values without a mark were called inactive. Cut-off read from the data, not from the text of the source: active = inhibition mostly above about 36% (no sharp cut-off); inactive = mostly below about 34%.

assay: inhibition of NOD1-driven NF-kB reporter – cell-based, luminescence, uHTS, primary screen (AID 1578); conditions: NOD1-driven NF-kB luciferase reporter cells, at 4 µM, active compounds read high;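 note: HEK-293T reporter cells stimulated with the NOD1 agonist gamma-tri-DAP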

Row | Structure (SMILES) | inhibition
1 | COC(=O)c1sc(SC)c(S(=O)(=O)C(C)C)c1N/N=C(\C#N)S(=O)(=O)c1ccccn1 | -7.4%
2 | Cc1cc(C)c(-n2c(SCCS(=O)(=O)c3ccc(F)cc3)n[nH]c2=O)c(C)c1 | 69.7% (active)
3 | ON=C1c2cc(OCCN3CCCCC3)ccc2-c2ccc(OCCN3CCCCC3)cc21 | 0.3%
4 | CC(C)(C)c1ccc(C(=O)NC(=S)NCc2ccco2)cc1 | -11%
5 | COc1ccc(N=Cc2cc(Cc3ccccc3Cl)cc([N+](=O)[O-])c2O)cc1OC | 62.4% (active)
6 | CN(Cc1c(C(=O)N(C)Cc2ccccc2)nc2ccccn12)CC1Cc2ccccc2O1 (stereo not given) | 64.7% (active)
7 | CC(C)(C)NC(=O)COC(=O)c1ccccc1NC(=O)c1ccco1 | -42.8%
8 | O=C(CN1C(=O)/C(=C/c2ccccc2F)Sc2ccccc21)NCc1cccnc1 | 59.2% (active)
9 | CC(=O)c1ccc(OCc2cc(C(=O)NC3CCCCC3)no2)cc1 | -46.8%
10 | COc1ccccc1S(=O)(=O)Nc1cc(S(=O)(=O)N2CCCCC2)ccc1N1CCOCC1 | -35.7%
11 | Cc1ccc(S(=O)(=O)c2nc(S(C)(=O)=O)sc2N2CCCCCC2)cc1 | 32.4%
12 | O=S(=O)(c1ccc(Cl)c(Cl)c1)c1snnc1-c1ccccc1 | 77.3% (active)
13 | CCCC1S/C(=N/N=C/c2ccc(OC)cc2)N(Cc2ccc(OC)cc2)C1=O (stereo not given) | 12.9%
14 | COc1ccc(CC(=O)NNC(=O)COc2ccc3ccccc3c2)cc1 | -32%
15 | Cc1ccc(C(=O)NC2CC3CCC(C2)N3Cc2ccco2)cc1 (stereo not given) | -13.6%
16 | COc1ccc(C(=O)/C(C#N)=N/Nc2ccc([N+](=O)[O-])cc2)cc1 | 82.5% (active)
17 | Cc1ccc(-n2nc3c(=O)n(CC(=O)NCc4ccccn4)nc(C)c3c2C)cc1 | -3.4%
18 | Cc1coc2cc3oc(=O)c4c(c3cc12)CCCC4 | -30.5%
19 | CC(=O)N1CCc2cc(S(=O)(=O)NCC(=O)NCc3ccc(F)cc3)ccc21 | -8%
20 | Cc1ccc(CN2C3=NCCCN3c3ccccc32)cc1 | -29.5%

Row | Structure (SMILES) | inhibition
21 | CC1(C)CC(=O)C(Sc2ccc(Br)cc2)=C(O)C1 | -57.7%
22 | CC(C)Cn1c(N)c(C(=O)COC(=O)c2ccccc2Cl)c(=O)n(C)c1=O | -12.9%
23 | O=[N+]([O-])c1cc([N+](=O)[O-])c(Oc2cccnc2Br)cc1NN1CCCCC1 | 5.9%
24 | COc1ccc(NC(=O)CSc2nnc(Cc3cccn3C)n2-c2ccc(OC)cc2)cc1 | 0.1%
25 | CCOC(=O)C1CCN(S(=O)(=O)c2c(Cl)ccc3nonc23)CC1 | 102% (active)
26 | CCOC(=O)c1c(N)sc(C(=O)Nc2ccccc2)c1C | -18.7%
27 | Cc1c(C(=O)O)[nH]c2c1C(=O)CC(c1ccccc1)C2 (stereo not given) | -0.4%
28 | CN1c2ccsc2/C(=N/Nc2ccccc2)CS1(=O)=O | -41.3%
29 | O=C(N/N=C/c1ccccn1)c1ccc(NC(=O)c2cccc([N+](=O)[O-])c2)cc1 | -22.2%
30 | CC(=O)N1CCN(c2ccccc2NC(=O)c2ccc(C#N)cc2F)CC1 | 2.6%
31 | Cc1cccc(OC(C)C(=O)N2CCCN(C)CC2)c1C (stereo not given) | -5.8%
32 | CC1CCc2nc(NC(=O)Cc3cccs3)sc2C1 (stereo not given) | -17.9%
33 | COc1ccc(C(=O)O/N=C2\CCCc3nonc32)cc1 | -0.9%
34 | CC(=O)c1cccc(Nc2ccc(-c3ccccc3F)nn2)c1 | -57.9%
35 | CN(Cc1ccon1)Cc1cn(C)nc1-c1ccc2c(c1)OCCO2 | -26.3%
36 | CCNC(=O)NC(=O)C(C)OC(=O)c1oc2ccc(OC)cc2c1C (stereo not given) | 25.1%
37 | Cc1[nH]n(-c2ccc(Br)cc2)c(=O)c1/C=N/NC(=O)c1ccccc1 | 69%
38 | CCCc1nc(NCCO)c(C#N)c2c1CCCC2 | 17.9%
39 | CCOc1cc(N2CCOCC2)c(OCC)cc1NC(=O)c1nc2nccc(C)n2n1 | -8.4%
40 | Cc1ccc(SCC(=O)Nc2cc([N+](=O)[O-])ccc2O)cc1 | 77.2% (active)

Row | Structure (SMILES) | inhibition
41 | CCc1ccc(N(CC(=O)N2CCN(Cc3ccccc3)CC2)S(C)(=O)=O)cc1 | -32.3%
42 | COc1cccc(CNC(C)(C)CO)c1OCc1ccc(Cl)cc1 | -33%
43 | Cc1ccsc1C1C(C#N)=C(N)OC2=C1C(=O)CCC2 (stereo not given) | -6.1%
44 | COc1ccc(NC(=O)c2ccc(-c3csc(C)n3)cc2)cc1 | -5.5%
45 | O=C(Nc1ccc(Oc2cccnc2)cc1)C1CCN(Cc2ccc(F)cc2)CC1 | -7.5%
46 | Cc1ccc(Nc2nc(-c3cccs3)cs2)nc1 | 46% (active)
47 | CCOC(=O)CN(c1ccccc1C)S(=O)(=O)c1ccc(Cl)cc1 | 21.3%
48 | O=C(O)Cc1ccc(NC(=S)NCc2ccco2)cc1 | -27.1%
49 | Cc1cc(C)cc(NC(=S)NCc2cccnc2)c1 | -23.4%
50 | Cc1noc(C(=O)NCc2ccco2)c1Cl | -14.8%
51 | COc1cc2ccc(=O)oc2c(CC=C(C)C)c1OC | -5.1%
52 | CCN(CC(=O)NC1CCS(=O)(=O)C1)S(=O)(=O)c1ccc(F)cc1 (stereo not given) | 25.9%
53 | c1ccc(-c2nc3ccccc3[nH]2)cc1 | -1.5%
54 | CNCc1cc(Cl)cc(OC)c1OC(C)C | 44.6% (active)
55 | O=C(NCc1ccc2c(c1)OCO2)Nc1ccc([N+](=O)[O-])cc1 | -44.5%
56 | O=S(=O)(c1cccs1)N1CCN(Cc2nc3ccccc3s2)CC1 | -23.6%
57 | Cc1cc(N2CCN(c3nc(-c4ccccc4)cs3)CC2)c2ccccc2n1 | -3.1%
58 | COc1ccc(OC)c(NC(=O)C2CCN(c3ncccn3)CC2)c1 | -1.7%
59 | Cc1sc(Cc2nc(O)cs2)nc1-c1ccccc1 | 97.9% (active)
60 | CCOCCCNC(=O)c1ccc(N2CC3CC(C2)c2cccc(=O)n2C3)c(NC(=O)Nc2cccc(OC)c2)c1 (stereo not given) | -1.7%
